# Measurements from PubChem BioAssay AID770 (SRMLSC, 2007).
# The whole screen tested about 3,300 compounds, of which fewer than 10 were called active.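 Rule for the calls: active = growth inhibition above 90% in viable cell count at a single dose; inactive = growth inhibition below 90%.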 Not all results are given here.
# Assay: HT29 colon tumor cell growth inhibition, primary screen, imaging, high content imaging, 24 h, CellTiter-Glo (AID 770);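 for condensed nuclei: share of cells whose nuclear area falls below control median minus 1.5 SD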
# Details: HT29 cell number by imaging, at 10 µM, stronger effect = higher value; for condensed nuclei: measured here: percent cells with condensed nuclei
# [1] = measured here: ATP CellTiter-Glo viability
Structure (SMILES),growth inhibition,growth inhibition [1] [%],condensed nuclei [%]
CCOC(=O)C1CCN(c2nc3ccccc3nc2C(C#N)C(=O)OC(C)COC)CC1 (configuration not stated),-2.37% (inactive),11.6,15.8
O=C(c1ccco1)N1CCN(CCOCCOc2cccc3ccccc23)CC1,-0.64% (inactive),-9.08,4.04
CCc1nc2sc3c(c2c(=O)o1)CCCC3,-25.2% (inactive),-2.13,2.35
CCC(NC(=O)Nn1cnnc1)(C(F)(F)F)C(F)(F)F,3.51% (inactive),-0.07,2.8
COCc1[nH]nc2c1C(c1ccccc1OC)C(C#N)=C(N)O2 (configuration not stated),34.7% (inactive),-0.21,3.93
CCCc1nc2n[nH]c(N)c2c2c1CCCC2,3.73% (inactive),6.01,3.31
Cc1ccc(N(CN2C(=O)NC(C)(C)C2=O)CN2C(=O)NC(C)(C)C2=O)cc1,24.1% (inactive),-7.36,3.39
CN(C)CCCN1c2ccccc2Sc2ccc(Cl)cc21,37.5% (inactive),25.5,5.79
COc1ccc(C=NCCC2(O)CC(C)N(C)CC2C)cc1 (configuration not stated),22.1% (inactive),-0.31,3.27
O=C(NCCN1CCCCC1)c1ccc(=O)oc1,-6.93% (inactive),-12.9,2.43
CCCCSc1nnc(-c2ccc(NC(C)=O)cc2)n1C,14.5% (inactive),6.32,2.33
Cc1ccc(CNc2oc(COc3ccccc3Cl)nc2C#N)cc1,-7.99% (inactive),-1.41,4.34
Cc1ccc(N2C(=O)CC(Cn3nc(C)cc3C)C2=O)cc1 (configuration not stated),5.93% (inactive),-3.3,4
CC(=O)N1CC=C2C(C#N)=C(N)C(C#N)(C#N)[C@H](c3ccoc3)[C@H]2C1,6.78% (inactive),-12.8,3.16
COC(=O)c1cc(Br)c(=O)n(Cc2cccnc2)c1,6.29% (inactive),-14.1,1.99
CCN(CC)CCNc1nc2c(c(=O)[nH]c(=O)n2C)n1CCOc1ccccc1,-28.8% (inactive),-0.48,2.26
CCOc1ccc2c(C)nc(NC3=NC(C)(C)C=C(C)N3)nc2c1,18.5% (inactive),16.6,3.47
Cn1c(NCC(O)c2ccccc2)nc2c1c(=O)n(Cc1ccc(Cl)c(Cl)c1)c(=O)n2C (configuration not stated),46.1% (inactive),22.7,1.95
Cc1cccc(C)c1OCC(O)CNS(=O)(=O)c1ccccc1C(=O)N1CCOCC1 (configuration not stated),-11.9% (inactive),-0.31,3.46
O=C(O)CCc1cc(I)c(Oc2ccc(O)c(I)c2)c(I)c1,4.78% (inactive),3.12,4.44
N#CC1=C2SCC(O)(c3ccccc3)N2C(=O)CC1c1ccccc1 (configuration not stated),90.7% (active),28.5,46
C1CCC(C(CC2CCCCN2)C2CCCCC2)CC1 (configuration not stated),99.3% (active),97.5,30.1
CN1CC(=O)Nc2ccc(F)cc2C1=O,2.67% (inactive),-9.28,13.9
COc1cccc(NC(=O)c2cc(C(=O)Nc3cccc(OC)c3)n(C)n2)c1,-5.68% (inactive),22.7,6.71
CCCCN(C(=O)CCC(=O)O)C1CC(=O)N(c2ccc(OCCC)cc2)C1=O (configuration not stated),20.1% (inactive),7.14,1.69

Structure (SMILES),growth inhibition,growth inhibition [1] [%],condensed nuclei [%]
O=C(c1cccc2ccccc12)N1CCC(N2CCN(c3ccccc3)CC2)CC1,-27.1% (inactive),-18.2,3.56
OCCN1CCN(CCCN2c3ccccc3Sc3ccc(C(F)(F)F)cc32)CC1,89% (inactive),59.7,12.9
CCN(CC)CCNc1nc(-c2ccco2)c2c(c1C#N)CC(C)(C)OC2,0.38% (inactive),-1.61,4.74
Cc1cc(N2C(=O)C(=O)/C(=C(/O)c3ccccc3)C2c2cccs2)no1 (configuration not stated),-3.8% (inactive),-3.1,2.92
CCCC(=O)N(Cc1cc2ccccc2[nH]c1=O)c1ccccc1OC,0.99% (inactive),5.4,3.75
CCCOc1ccc(C2NC(=O)NC2=O)cc1 (configuration not stated),10.6% (inactive),-11.9,16
Nc1ccc2oc(-c3ccccc3Cl)nc2c1,26.7% (inactive),5.57,11.4
O=c1[nH]cnc2cc(-c3ccccc3)sc12,7.95% (inactive),3.25,2.77
COc1ccc(OC)c(NC(=O)CSc2nnc(-c3ccco3)n2-c2ccc(C(=O)O)cc2)c1,5.68% (inactive),-8.2,4.63
COc1ccc(C(=O)OC(C)CN2CCN(C)CC2)cc1OC (configuration not stated),28.2% (inactive),1.58,5.84
O=C1OC(Nc2ccc(Br)cn2)c2ccccc21 (configuration not stated),-21.1% (inactive),2.61,3.37
CC1(C)CC(=O)C=C(NCCO)C1,25.6% (inactive),9.68,3.37
CCN(CC)CCCn1c(C)cc2c(c1=O)C(c1ccccc1)C(C#N)=C(N)O2 (configuration not stated),3.77% (inactive),-0.04,3.21
CC(NC(=O)CSc1nnc(COc2ccccc2)o1)c1ccccc1 (configuration not stated),2.08% (inactive),-10.8,4.42
Cc1ccc(C2C(C(=O)c3cc4ccccc4o3)=C(O)C(=O)N2CCN(C)C)o1 (configuration not stated),-17.9% (inactive),-1.01,2.37
Cc1nc2c(c(=O)n1CC1CCCO1)c1nc3ccccc3nc1n2CC(C)C (configuration not stated),47.8% (inactive),4.29,7.73
Cc1ccc2[nH]c3c(N4CCCCCC4)ncnc3c2c1,74.2% (inactive),38.6,5.98
CN1C2C=C3C(C#N)=C(N)C(C#N)(C#N)[C@@H](c4cccs4)C3C1CC2 (some centres not stated),-11.2% (inactive),-11.8,3.15
CCOC(=O)C1=C(C)NC(SCC(=O)Nc2nc(C)cs2)=C(C#N)C1c1cccs1 (configuration not stated),7.8% (inactive),22.8,5.36
Cc1ccc(NC(=O)Cn2nc(C)c3ccccc3c2=O)cc1,-20% (inactive),-4.94,3.28
COC(=O)C(NC(C)=O)(Nc1ccccc1)C(=O)OC,-24.8% (inactive),-9.05,3.37
CCCOc1ccc(/C(O)=C2/C(=O)C(=O)N(CCN(C)C)C2c2ccncc2)cc1 (configuration not stated),-14% (inactive),-1.78,5.23
CCOC(=O)CC1=NC(=O)CS1,7.12% (inactive),1.44,1.37
N#CC1=C(SCC(=O)c2ccc(Cl)cc2)NC2=C(C(=O)CCC2)C1c1ccco1 (configuration not stated),64.2% (inactive),40,20.2
